Drawing on PubChem BioAssay AID463173 (ICCB-Longwood Screening Facility, Harvard Medical School, 2010), this text covers survival for 92 compounds.

About 4,300 (8.3%) of roughly 52,000 compounds were called active. The full list was thinned out, with actives kept by preference. A number with no mark means an inactive call. Rule as the data show it: active = survival mostly below about 52% (no sharp cut-off); inactive = mostly above about 56%.

The test system of the assay is DeltatarO mutant. Description: S. aureus survival, RN4220 and DeltatarO strains – OD600, teichoic acid synthesis inhibitors, primary screen (AID 463173). The conditions noted are these: S. aureus RN4220 wild type/DeltatarO growth, OD600, 18 h, stronger effect = lower value, screened at 18.75 µg/mL (by protocol).
On to `Cc1ccc2[nH]c(CSc3nnc(NC(=O)COc4ccccc4)s3)cc(=O)c2c1`, for which the survival was 82%.

In the case of `Cc1nn2c(=O)cc(COC(=O)c3cccs3)nc2s1`, the survival was 89%.

Consider `C=CCNC(=O)CN1CCC(n2c(C)nc3cc(C(F)(F)F)ccc32)CC1`, for which the survival is 95%.

On to `O=C(O)CCCc1nc2ccccc2s1`, for which the survival is 75%.

Regarding `CCOC(=O)CSc1nc2sc3c(c2c(=O)n1-c1ccccc1)CC(C(C)C)OC3` (configuration not stated), the survival was 96%.

In the case of `Cc1ccc(CNC(=O)CN2C(=O)COc3ccc(S(=O)(=O)Nc4ccccc4)cc32)cc1`, the survival is -4% (active).

In the case of `C=CCSc1nsc(N)n1`, the survival is 75%.

Take `Cc1ccc(NC(=O)/C(C#N)=C/c2ccc(C)o2)cc1`: the survival was 79%.

For the compound `CCC(C)NC(=O)c1cc2n(n1)CCCN(Cc1ccc(C)cc1)C2=O` (configuration not stated), the survival is 74%.

`CCc1cccc(NC(=O)c2c(C)oc3ncnc(N4CCCCC4)c23)c1`: the survival was 54%.

As for `COc1ccc(C2C=C(c3ccccc3)Nc3nc(NC(=O)/C=C/c4ccc(Cl)cc4)nn32)cc1` (configuration not stated), the survival is 53%.

On to `CC(=O)N1CCc2cc(C(=O)C[n+]3ccccc3)ccc21`, for which the survival was 91%.

Take `O=C1CN(C(=O)c2ccccc2)C(c2ccc(F)cc2)c2cc(Br)ccc2N1` (configuration not stated): the survival is 60%.

For the compound `CCN(CC)c1ncccc1C(=O)NCc1cccs1`, the survival is 81%.

Consider `COc1ccc(-c2c3c(=O)n(C)c(=O)n(C)c3c3n2-c2ccccc2NC3c2ccc(OC)cc2)cc1` (configuration not stated), for which the survival is 74%.

Regarding `CC(=O)c1cccc(NC(=O)c2cc3nc(-c4ccc(Br)cc4)cc(C(F)(F)F)n3n2)c1`, the survival is 49%.

For `COc1cc(C(=O)Nc2ccc3nn(-c4ccc(F)cc4)nc3c2)cc(OC)c1OC`, the survival is 45% (active).

As for `Nc1n[nH]c(N)c1N=Nc1ccc(Cl)cc1`, the survival is 64%.

Turning to `CCCCOC(=O)c1ccc(NS(=O)(=O)c2c(C)nc3scc(C)n3c2=O)cc1`, the survival is 43% (active).

Regarding `CCOC(=O)c1cc(-c2ccc(OC)cc2)n(CCC(=O)Nc2cccc(C(C)=O)c2)c1C`, the survival is 64%.

On to `COCCN1C(=O)C(=O)/C(=C(/O)c2ccccc2)C1c1ccccc1` (configuration not stated), for which the survival was 102%.

As to `COc1cc(C(=O)N2CCC(c3nc4ccccc4o3)CC2)cc(OC)c1OC`, the survival is 91%.

As for `COCCNC(=O)CSc1nc2ccccc2nc1Cc1ccc(C)cc1`, the survival is 78%.

In the case of `COc1ccc(-n2nc(C(=O)NCCc3ccc(OC)c(OC)c3)c3c4ccccc4n(C)c3c2=O)cc1Cl`, the survival was 95%.

For `Cc1ccc(N2C(=O)C3CN4CCCN4C3C2=O)cc1` (configuration not stated), the survival is 78%.

For `Cc1ccc(CNC(=O)c2cnn3c(C)c(Cc4c(F)cccc4Cl)c(C)nc23)cc1`, the survival was 70%.

Turning to `O=C1COc2cc(S(=O)(=O)CCC(=O)N3CCN(c4cccc(Cl)c4)CC3)c(Cl)cc2N1`, the survival is 66%.

Regarding `COc1ccc(-c2nc(SCC(=O)NCCc3ccc(OC)c(OC)c3)n[nH]2)cc1`, the survival was 88%.

Turning to `Cc1ccc(-c2nc(CCNC(=O)C(=O)Nc3ccc(C)cc3C)cs2)cc1`, the survival is 66%.

Take `O=S(=O)(NCc1ccc(F)cc1)c1ccc2[nH]c3c(c2c1)CCCC3`: the survival was -1% (active).

As for `Cc1ccc(Nc2c3c(nc4nncn24)CCC3)cc1C`, the survival is 55%.

Regarding `O=C(COc1ccccc1Cl)Nc1cc(-c2ccccc2F)nn1-c1ccccc1`, the survival is 91%.

Take `CCOC(=O)c1cnc2c(ccc3ccccc32)c1Nc1cccc(C(F)(F)F)c1`: the survival was 36% (active).

Take `COc1ccc(OC)c(NC(=O)CSC2=Nc3ccccc3C3=NC(CC(=O)NCc4ccc(F)cc4)C(=O)N23)c1` (configuration not stated): the survival is 52% (active).

With `COc1ccc(/C=C/C(=O)Nc2cc(-c3nc4ccccc4o3)ccc2OC)cc1`, the survival was 50%.

On to `Cc1cc(C)cc(NC(=O)C2CCN(S(=O)(=O)c3ccc4c(c3)oc(=O)n4C)CC2)c1`, for which the survival was 95%.

Take `O=C(O)Cn1ccc(=O)[nH]c1=O`: the survival was 96%.

In the case of `O=C(NCCCc1nc2ccccc2n1Cc1ccc(Cl)cc1)c1ccco1`, the survival is 105%.

Take `COc1ccc(C(=O)NCCn2cc(SCc3ccc(C(F)(F)F)cc3)c3ccccc32)cc1OC`: the survival is 72%.

Consider `Cc1ccc(C(C)C)c(OCCCn2c(=O)oc3ccccc32)c1`, for which the survival is -3% (active).

With `COc1ccc(C(=O)NCc2ccc3c(c2)CCN3C(=O)c2ccncc2)cc1`, the survival was 88%.

`Cc1ccccc1Nc1c(-c2c[nH]c3ccccc23)nc2ccccn12`: the survival was 69%.

Consider `O=C(NCCCN1CCN(c2ccccc2F)CC1)c1ccc2nc(Cc3ccccc3)oc2c1`, for which the survival is 46% (active).

Consider `CCN(CC)C(=O)Cn1cc(SCC(=O)Nc2ccccc2F)c2ccccc21`, for which the survival was 103%.

In the case of `O=C(Nc1nc2ccc(F)cc2s1)c1nc(S(=O)(=O)Cc2ccccc2F)ncc1Cl`, the survival is 80%.

Take `Cc1cccc(NC(=O)c2sc3nc4n(c(=O)c3c2C)N=C(c2ccc(F)cc2)CS4)c1C`: the survival is 99%.

For `COc1ccccc1/C=C/c1nc(C#N)c(NCCc2ccccc2)o1`, the survival is 71%.

For the compound `CC(C)c1ccccc1NC(=O)c1cccs1`, the survival is 61%.

Turning to `COc1cccc(CNCc2cccn2-c2nnc(N3CCN(c4ccccc4)CC3)s2)c1`, the survival was 79%.

Consider `Cc1cccc(Cn2c(=O)n(Cc3ccc4c(c3)OCO4)c(=O)c3oc4ccccc4c32)c1`, for which the survival was 77%.

Consider `Cc1nccn1S(=O)(=O)c1ccc(Cl)cc1Cl`, for which the survival is 67%.

`Cc1ccc2nc(N(Cc3cccnc3)C(=O)C3COc4ccccc4O3)sc2c1` (configuration not stated): the survival was 94%.

`O=C(Cc1ccccc1)Nc1sc2c(c1C(=O)Nc1ccccc1Cl)CCC2`: the survival was 34% (active).

On to `COc1ccc(-c2cc(C)no2)cc1S(=O)(=O)N1CCN(c2ccc(C(C)=O)cc2)CC1`, for which the survival was 91%.

As to `Cc1cccc(NC(=O)C2CCCN(S(=O)(=O)c3ccc4c(c3)oc(=O)n4C)C2)c1C` (configuration not stated), the survival was 83%.

In the case of `CCOC(=O)C1CCCN(C(=O)c2cc3c(=O)[nH]c4ccc(C)cc4c3s2)C1` (configuration not stated), the survival is 51%.

Consider `O=C(c1ccccc1)n1nc(-c2ccco2)nc1NCc1cccs1`, for which the survival is 81%.

With `COc1ccccc1C(=O)Nc1c(C(=O)NC(C)(C)C)oc2ccccc12`, the survival was 99%.

Turning to `COc1cc(C(=O)NCc2nc(-c3ccc(Cl)cc3)no2)cc(OC)c1OC`, the survival was 59%.

Regarding `Cc1cccc(NS(=O)(=O)c2ccc3c(c2)[C@H]2C=CC[C@H]2[C@@H](c2ccc(F)cc2)N3)c1`, the survival is 39% (active).

For the compound `CCN(CCCNC(=O)CN1N=C(c2ccccc2)CCC1=O)c1ccccc1`, the survival is -5% (active).

Consider `O=C(CSc1ncc2c(n1)-c1cc(Cl)ccc1N(Cc1ccccc1)S2(=O)=O)NCc1ccccc1`, for which the survival was 89%.

With `COc1ccccc1Cn1ccn(CC(=O)Nc2c(C)cc(C)cc2C)c(=O)c1=O`, the survival was 41% (active).

In the case of `CC1(C)Cc2[nH]c(=S)c(C#N)cc2CO1`, the survival was 88%.

`O=C(Nc1cccc2cccnc12)c1ccc(-c2cccc(Cl)c2)o1`: the survival was 3% (active).

`Cc1nc(-c2cccc(S(=O)(=O)N3CCC(C(=O)NCc4ccccc4)CC3)c2)no1`: the survival is 109%.

For `Cc1ccc(Cl)cc1NC(=O)c1csnn1`, the survival was 78%.

Take `CCOC(=O)c1[nH]c(C)c(CCC(=O)NCc2cccc(Cl)c2)c1C`: the survival is 76%.

For `COc1ccc(Cl)cc1NS(=O)(=O)c1cc(-c2cc(C)no2)ccc1C`, the survival was 87%.

On to `CCOc1cccc2c1N[C@@H](c1ccc(C(=O)O)cc1)[C@H]1CC=C[C@@H]21`, for which the survival was 68%.

As for `COc1ccc(OC)c(NC(=O)Nc2c(C)n(C)n(-c3ccccc3)c2=O)c1`, the survival was 88%.

Consider `Cc1cc2nc(-c3ccc(NC(=O)c4ccccc4F)cc3)oc2cc1C`, for which the survival is 66%.

`Cc1ccc2nc(-c3cccc(NC(=O)CSc4ccc(Cl)cc4)c3)oc2c1`: the survival is 56%.

With `CCc1ccc2oc(-c3cccc(NC(=O)c4cc5ccccc5o4)c3)nc2c1`, the survival was 14% (active).

For `CCOc1ccc(/C=C/c2nc3ccccc3n2S(=O)(=O)c2ccc(Br)cc2)cc1`, the survival is 59%.

Take `CCS(=O)(=O)c1ncc(Cl)c(C(=O)Nc2c(C(=O)Nc3cccc(C)c3)oc3ccccc23)n1`: the survival was 67%.

Regarding `CCOC(=O)C(C)Sc1nc(-c2ccccc2Cl)cc(-c2ccccc2)c1C#N` (configuration not stated), the survival was 64%.

In the case of `COc1ccc(OC)c(CNC(=O)C2CCN(S(=O)(=O)c3cn(C)cn3)CC2)c1`, the survival was 83%.

In the case of `CCCc1cc(=O)[nH]c(SCc2nc(-c3ccccc3)no2)n1`, the survival is 0% (active).

As to `CCOC(=O)c1cccc(NC(=O)c2cc(S(=O)(=O)N3CCCCCC3)cn2C)c1`, the survival was 74%.

In the case of `COc1ccc(CNC(=O)CN2C(=O)CCn3nc(-c4ccccc4)cc32)c(OC)c1`, the survival is 69%.

For `COc1ccc(NC(=O)c2cc3c(C)nn(-c4ccccc4)c3s2)c(OC)c1`, the survival is 59%.

As for `Cc1ccccc1Cn1c2ccccc2c2cnn(CC(=O)N3CCC(C)CC3)c(=O)c21`, the survival was 41%.

For `Cc1cccc(-c2nc(CSCC(=O)N3CCN(c4cccc(C)c4C)CC3)c(C)o2)c1`, the survival is 8% (active).

Take `CCN(CC)S(=O)(=O)c1ccc2c(c1)N(CC(=O)N(C)Cc1ccccc1)C(=O)CO2`: the survival was 82%.

Take `CCc1ccc(-n2nc(CO)c(C(=O)NCCCc3ccccc3)n2)cc1`: the survival was 95%.

As for `COc1ccc(NC(=O)CCCN2C(=O)COc3ccc(C)cc32)cc1OC`, the survival was 119%.

Regarding `CCN(CC)c1ccc2cc(C(=O)Nc3cccc(OC)c3)c(=O)oc2c1`, the survival was 75%.

Take `Cn1cc(-c2cc3n(n2)CCC(=O)N3CCCC(=O)NCc2ccccc2Cl)c2ccccc21`: the survival was 109%.

As for `COc1cc(Nc2nc(SCc3ccccc3F)nc3ccccc23)cc(OC)c1`, the survival is 118%.

For `Cc1cccc(CSc2nc(-c3cccs3)ccc2C#N)c1`, the survival is 18% (active).

With `Cc1ccc(NC(=O)CN(C)S(=O)(=O)c2cnc[nH]2)cc1`, the survival was 102%.
